USP1 inh: USP1/UAF1 (human) deubiquitinase inhibition; O94782; recombinant USP1/UAF1, Ub-Rhodamine cleavage fluorescence; Potency, µM (doses to about 57.1 µM), most hits filed as inhibitors; 390,000 tested, 0.23% active; also: nearly all actives have a fitted effect of over 60% in size
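High-throughput fluorogenic screen: 1nM USP1/UAF1 complex, Ub-Rho substrate 150nM final, 50mM HEPES pH 7.8 with 0.5mM EDTA, 0.1 mg/ml BSA, 1mM TCEP and 0.01% Tween-20.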
Tau fluor cs: counter-screen for tau fibril formation inhibitors; tau K18 P301L Alexa594 fluorescence, heparin fibrillization; Potency, µM (top dose mostly 57.7 µM); 280,000 tested, 0.93% active; AID 1463; also: nearly all actives have a fitted effect of over 55% in size
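Human K18 P301L tau (15 uM unlabeled plus 0.24 uM Alexa 594-labeled, final) in 100 mM sodium acetate pH 7 was mixed with compound and 20 uM heparin and incubated 6 hr at 37 C.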
Tau fibril ThT: tau fibrillization inhibition (ThT binding); recombinant tau K18 P301L, heparin-induced fibrillization, ThT fluorescence; Potency, µM (highest dose often 57.4 µM), actives largely listed as inhibitors; 270,000 tested, 2.1% active; AID 1460; also: nearly all actives have a fitted effect of over 55% in size
Target sequence (P10636 561-689 P618L limits assumed): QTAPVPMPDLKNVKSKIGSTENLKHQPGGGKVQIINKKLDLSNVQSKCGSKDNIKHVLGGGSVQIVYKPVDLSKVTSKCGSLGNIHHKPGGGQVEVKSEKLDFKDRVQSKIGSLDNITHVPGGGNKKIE
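ThT emission at 510 nm, taken 1 hr after adding 30 uM dye, quantifies aggregates formed when 20 uM heparin acts on human tau K18 P301L for 6 hr at 37 C.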
Tau FP inhib: tau fibrillization inhibition (FP). P10636. K18 P301L tau heparin fibrillization, Alexa594 FP, 6 h. Potency, µM (doses to about 57.7 µM), most hits filed as inhibitors. 280,000 tested, 0.39% active. AID 1468; also: nearly all actives have a fitted effect of over 55% in size
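Quantitative HTS format: compounds meet 15 uM recombinant K18 P301L tau and Alexa 594-tau tracer in 100 mM sodium acetate pH 7; 20 uM heparin triggers fibrillization at 37 C over 6 hr; FP gives the signal.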
FBPA coupling cs: coupling enzyme interference in Giardia aldolase counter-screen. coupling enzyme system counterscreen, AmpLite Red fluorescence. activity change, negative = inhibition, % at 58.2 µM, hits read low. 290,000 tested, 0.67% active; in the data active = activity change below about -30%
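Final compound at 57.5 uM, incubated 10 min at RT with coupling enzyme reagent (glyceraldehyde-3-phosphate), then 20 min with substrate and AmpLite Red detection. Fluorescence read at 525/598 nm; tests interference with the coupling assay, not aldolase inhibition.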
Large screens that a line does not name were inactive; ! = a repeat was not active; [ ] = remark or other dose. Only some compounds are listed: those with a hit (about 2.3% of all), similar ones and a draw of the others. Unless noted, calls follow the shape of the dose curve; as a rule, active = well fitted curve in the direction sought with a large enough effect; inconclusive = small, poorly fitted or top-dose-only effect, or another doubt; inactive = no such curve, though single readings can be large; an effect the other way counts as inactive or inconclusive.

CN(C1=C(N2CCCCC2)C(=O)c2ccccc2C1=O)c1ccccc1	USP1 inh inconclusive, Tau fluor cs inconclusive, Tau fibril ThT inconclusive
CCOc1cc(/C=N\Nc2ccc([N+](=O)[O-])cc2)ccc1OCC(=O)Nc1ccc(C)c(C)c1	USP1 inh inconclusive, Tau fluor cs inconclusive, Tau fibril ThT 2.2µM
COc1ccccc1CNC(=O)c1cc2c(=O)n(Cc3cccs3)ccc2nc1C	none (no result: FBPA coupling cs)
CCCC1=C/C(=C/c2ccc(-c3ccccc3OC)o2)C(=O)O1	Tau fluor cs inconclusive, Tau fibril ThT 13µM
COc1ccc(N/N=C(\C#N)C(=N)SCc2ccccc2)cc1	Tau fluor cs inconclusive, Tau fibril ThT 14µM
CCOC(=O)c1noc2ncn(Cc3ccc([N+](=O)[O-])cc3)c(=O)c12	none (no result: FBPA coupling cs)
Cc1ccc(N=c2c([N+](=O)[O-])nn(-c3ccc4c(c3)OCCO4)n2O)cc1F	Tau fluor cs inconclusive, Tau fibril ThT inconclusive
CC1=NN(C(N)=S)C(=O)C1N=Nc1cccc2ccccc12 (configuration not stated)	Tau fluor cs inconclusive, Tau fibril ThT 3.98µM (no result: USP1 inh)
Cc1cc(C)c2c(N)c(S(=O)c3ccc(C(C)(C)C)cc3)sc2n1 (configuration not stated)	Tau fluor cs inconclusive, Tau fibril ThT 25µM, Tau FP inhib inconclusive
COC(=O)CCCC1=CC2=CC(=O)C(C)(OC(=O)c3cccs3)C(=O)C2=CN1CCc1c[nH]c2ccccc12 (configuration not stated)	USP1 inh inconclusive, Tau fibril ThT inconclusive, FBPA coupling cs -36.1!
CCc1ccc(-c2nc3cc(NC(=O)c4ccc(F)cc4)ccc3o2)cc1	Tau fibril ThT inconclusive (no result: FBPA coupling cs)
COc1ccc(Br)cc1/C=N/NC(=O)CNC(=O)C1COc2ccccc2O1 (configuration not stated)	FBPA coupling cs -41 (no result: Tau fluor cs, Tau fibril ThT, Tau FP inhib)
O=C1N=c2ccccc2=C1c1c(O)n(-c2cccc(F)c2)[nH]c1=O	Tau fibril ThT 14µM, Tau FP inhib inconclusive
COc1cc2c(=O)c(C(=O)c3ccc(F)cc3)cn(Cc3cccc(F)c3)c2cc1OC	none (no result: FBPA coupling cs)
O=C(CCSCCC(=O)NCc1ccco1)NCc1ccco1	Tau fibril ThT 14µM, Tau FP inhib inconclusive
CCOC(=O)c1ccc(NC(=O)Cn2ncc3c(C)n(Cc4ccccc4F)c(C)c3c2=O)cc1	none (no result: FBPA coupling cs)
Cc1cc(C)c(CSc2ncc(-c3ccc([N+](=O)[O-])cc3)[nH]2)c(C)c1	Tau fluor cs 6.3µM[quencher], Tau fibril ThT 5µM
COc1ccc(Nc2ncccc2C(=O)Nc2ccccc2)cc1	none
COc1ccc(Cl)cc1C(=O)Nc1ccc2nc(Nc3cccc(Cl)c3)cc(C)c2c1	Tau fluor cs 15.8µM[quencher], Tau fibril ThT inconclusive (no result: FBPA coupling cs)
O=Cc1ccc(-c2ccccc2OC(F)(F)F)o1	none
CCc1cccc(CC)c1NS(=O)(=O)c1ccc2c(c1)CCN2C(=O)C1CC1	none (no result: FBPA coupling cs)
CC1=C(C(=O)OCC(C)C)C2(O)C(=O)c3ccccc3C2(O)N1 (configuration not stated)	Tau fibril ThT 7.9µM, Tau FP inhib inconclusive
Cc1c([N+](=O)[O-])cc(C(=O)Nc2ccc(Cc3ccncc3)cc2)cc1[N+](=O)[O-]	Tau fluor cs inconclusive
O=C(Nc1cccc(N=Cc2cc(Br)cc(Br)c2O)c1)c1ccco1	USP1 inh 28µM, Tau fibril ThT 14µM, Tau FP inhib inconclusive
Oc1ccc(Nc2nc(-c3ccc4ccccc4c3)cs2)cc1	Tau fluor cs 7.94µM[quencher], Tau fibril ThT 5.01µM, Tau FP inhib inconclusive (no result: USP1 inh)
[O-]C(=C(C(=S)Nc1cccc2ccccc12)[n+]1cccc(CO)c1)c1ccc(Cl)s1	none (no result: Tau fluor cs, Tau fibril ThT, Tau FP inhib, FBPA coupling cs)
O=C(c1cnc2cc(-c3ccccc3)nn2c1)c1cc([N+](=O)[O-])ccc1O	Tau fibril ThT inconclusive (no result: FBPA coupling cs)
CCOC(=O)N1CCN(C(=O)C2CCN(S(=O)(=O)CC)CC2)CC1	Tau fluor cs 25.1µM[quencher], Tau FP inhib inconclusive
CC1C/C(=C/c2ccncc2)C(=O)/C(=C/c2ccncc2)C1 (configuration not stated)	USP1 inh inconclusive, Tau fibril ThT 8.9µM, Tau FP inhib inconclusive
CCCCNc1nc(C)nc2c1nc(-c1ccccc1)n2C(C)CCCN(CC)CC (configuration not stated)	none (no result: USP1 inh)
CC(=O)c1cccc(NC(=O)c2ccc(-c3ccccc3[N+](=O)[O-])o2)c1	Tau fluor cs inconclusive, Tau fibril ThT inconclusive, FBPA coupling cs -58.8
CC(=O)Nc1ccc(-c2csc(NC(=O)C3CC(=O)N(c4ccc5c(c4)OCCO5)C3)n2)cc1 (configuration not stated)	Tau fluor cs inconclusive, Tau fibril ThT inconclusive, FBPA coupling cs -35.0
Nc1c(S(=O)(=O)c2cccc(Cl)c2)c2nc3ccccc3nc2n1/N=C/c1ccc(O)c(O)c1	Tau fluor cs 5.6µM[quencher], Tau fibril ThT inconclusive, Tau FP inhib inconclusive (no result: USP1 inh)
O=C(CCSCc1ccccc1Cl)NCc1ccco1	none
C/C(=N/NC(=O)c1cc(-c2cccc([N+](=O)[O-])c2)n[nH]1)c1cccc(O)c1	Tau fibril ThT inconclusive
COc1ccc(CNc2nc(SCc3ccc(Cl)cc3)nc3ccccc23)cc1	none (no result: FBPA coupling cs)
COc1ccccc1Cc1nc2ccccc2nc1SCC(=O)Nc1ccc2c(c1)OCO2	none (no result: FBPA coupling cs)
O=C(N/N=C/C=C/c1ccc([N+](=O)[O-])cc1)C1COc2ccccc2O1 (configuration not stated)	USP1 inh inconclusive, Tau fluor cs 16µM[quencher], Tau fibril ThT 4.5µM
COCCNC(=S)N(CCc1c(C)[nH]c2ccccc12)Cc1ccco1	Tau fluor cs inconclusive, Tau FP inhib inconclusive
O=C(CCNc1ccc(Cc2ccncc2)cc1)c1cccc([N+](=O)[O-])c1	Tau fluor cs 15.8µM[quencher], Tau fibril ThT inconclusive, Tau FP inhib inconclusive
O=[N+]([O-])c1ccccc1-c1ccc(C(=S)N2CCCC2)o1	USP1 inh inconclusive, Tau fluor cs inconclusive, Tau fibril ThT 16µM, Tau FP inhib inconclusive, FBPA coupling cs -43
NC(=O)c1c(N)sc2c1CCCC2	Tau fibril ThT 22.4µM, Tau FP inhib inconclusive
CC1=C(Nc2ccc(C(=O)O)cc2)C(=O)c2ccccc2C1=O	USP1 inh inconclusive (no result: Tau fluor cs, Tau fibril ThT, Tau FP inhib)
Cc1ccc(C)c(NC(=O)CCN2C(=O)c3ccccc3Sc3ncccc32)c1	none (no result: FBPA coupling cs)
Cc1ccc(N2CC(NC(=O)c3cc4ccccc4o3)CC2=O)cc1C (configuration not stated)	USP1 inh inconclusive (no result: FBPA coupling cs)
COc1ccc(CC(=O)Nc2ccc3nc(Nc4cccc(Cl)c4)cc(C)c3c2)cc1OC	Tau fluor cs 2.51µM[quencher], Tau fibril ThT inconclusive, Tau FP inhib inconclusive (no result: FBPA coupling cs)
CN1CCc2c(sc(N)c2C(N)=O)C1	USP1 inh inconclusive, Tau fibril ThT inconclusive, Tau FP inhib inconclusive, FBPA coupling cs -33.1
Cc1ccc(C)c(-n2c3nc(=O)[nH]c(=O)c-3cc3cc([N+](=O)[O-])ccc32)c1	USP1 inh inconclusive, FBPA coupling cs -47
Cn1c(-c2c(N)n(CCc3ccccc3)c3nc4ccccc4nc23)nc2ccccc21	USP1 inh 28µM, Tau fluor cs 13µM[quencher], Tau fibril ThT inconclusive
Cc1ccc(NC(=O)Nc2cccc([N+](=O)[O-])c2)cc1F	Tau fluor cs 5.62µM[quencher], Tau fibril ThT inconclusive, Tau FP inhib inconclusive
CCn1c(O)c(C2=c3ccccc3=NC2=O)c2cc(Br)ccc21	none
CCN(C(=O)N(CC)c1ccccc1)c1ccccc1	none (no result: Tau fluor cs, Tau fibril ThT, Tau FP inhib, FBPA coupling cs)
COc1cc([N+](=O)[O-])ccc1-c1ccc(/C=N/NC(=O)c2ccccc2O)o1	Tau fluor cs inconclusive, Tau fibril ThT 1.6µM (no result: USP1 inh)

High-throughput results (PubChem)
